Screens deposited in PubChem BioAssay by several laboratories.
tim23-1 inh: growth inhibitors of tim23-1 mutant yeast; S. cerevisiae tim23-1 growth, BacTiter-Glo luminescence, 24 h; inhibition, % at 20 µM; 330,000 tested, 1.3% active;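 active = growth inhibition of the mutant yeast at or above 50%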;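 also: temperature-sensitive mutant grown at 25 °C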
SKKanGAS inh: SKKanGAS growth inhibition; AID 1662; inhibition, % at 7.5 µM; S. pyogenes SKKanGAS, kanamycin growth, BacTiter-Glo, 6 h; 300,000 tested, 1.3% active;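 active = mean replicate score, as percent of positive control median, at least 50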;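 also: strain carries kanamycin resistance gene driven by streptokinase promoter and grows in 40 µg/ml kanamycin; loss of luminescence reflects streptokinase promoter inhibition or plain growth inhibition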
tim10-1 inh: growth inhibitors of tim10-1 mutant yeast | S. cerevisiae tim10-1 ts strain growth, BacTiter-Glo, 24 h | inhibition, % at 20 µM | 330,000 tested, 2.2% active;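 active = inhibition of at least 40%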;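 also: mutant grown at 25 °C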
PfHsp90 set2: reduces growth (ATP signal) of yeast expressing P. falciparum Hsp90. S. cerevisiae expressing PfHsp90, BacTiter-Glo ATP, 48 h; yeast lacking PDR1 and PDR3 efflux regulators. 310,000 tested, 0.32% active. inhibition, % at 9.4 µM. AID 504621;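 active = every replicate shows inhibition above about 80%, whatever the replicate mean, limit read from the data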
TIM10 inh: growth inhibitors of TIM10 yeast strain; inhibition, % at 10 µM; 330,000 tested, 1.4% active; S. cerevisiae TIM10 strain growth, BacTiter-Glo luminescence, 24 h; AID 463195;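 active = inhibition of 40% or more at the single tested concentration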;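 also: wild-type TIM10 isogenic control strain grown at permissive 25 °C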
V-ATPase pHluor: yeast V-ATPase proton transport regulation by pHLuorin | 350,000 tested, 0.37% active | S. cerevisiae, pHLuorin cytosolic pH fluorescence | response, % at 10 µM; in the data active = response mostly above about 7.3%, no sharp cut-off; inactive = mostly below about 5.4%; also: actives read high
tim10-1 confirm: confirmation of tim10-1 mutant yeast growth inhibitors | shares compounds with tim10-1 inh | S. cerevisiae tim10-1 ts strain growth, BacTiter-Glo, 24 h | inhibition, % at 20 µM | 7,400 tested, 56% active;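 active = inhibition of yeast growth at or above a set limit in either of two repeat tests at 20 µM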;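 also: tim10-1 mutant grown at permissive 25 °C to find synthetic lethal compounds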
tim10 confirm: confirmation of TIM10 yeast growth inhibitors; shares compounds with TIM10 inh; S. cerevisiae tim10 strain growth, BacTiter-Glo luminescence, 24 h; inhibition, % at 10 µM; 4,600 tested, 63% active; AID 463215;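 active = inhibition of yeast growth at or above a set limit in either of two replicates at 10 µM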; also: this counterscreen used the strain with wild-type TIM10
Hits are given with their value; . = inactive; / = not tested or not shown. Only some compounds are listed: those with a hit (about 4.6% of all), similar ones and a draw of the others.

SMILES	tim23-1 inh	SKKanGAS inh	tim10-1 inh	PfHsp90 set2	TIM10 inh	V-ATPase pHluor	tim10-1 confirm	tim10 confirm
Cc1cccc(C)c1NC(=S)Nc1ccc(Cl)c(Cl)c1	.	.	47	.	52	.	38	48
CC(C)c1ccccc1NC(=S)NC(C)c1ccccc1 (stereo not drawn)	.	.	42.0	.	41.6	.	.	.
O=C(COc1ccccc1)NC(=S)N1CCc2ccccc21	.	.	43	.	41	.	.	.
CCOC(=O)C1(S(=O)(=O)c2ccc(Cl)cc2)CCN(Cc2ccc(Cl)cc2)CC1	.	.	47.7	.	42.4	.	.	34.2
CC(C)Cn1c2c(c(O)c(C(=O)Nc3nccs3)c1=O)CCCC2	.	.	42.7	.	55.4	.	38.9	.
N/C(=N\OC(=O)CC1CCCCC1)c1cccc(Br)c1	.	.	62.1	.	73.0	.	66.9	61.9
Cc1ccc(S(=O)(=O)c2nc(S(C)(=O)=O)sc2N2CCCCCC2)cc1	.	.	.	.	.	.	/	/
O=C(COC(=O)C1CC1)NC(=O)c1ccccc1	.	/	.	.	.	.	/	/
Cc1cc(C(=O)CSc2nc3ccc(Cl)cc3[nH]2)c(C)n1Cc1ccco1	.	.	.	.	.	.	/	/
COc1ccc(N=NC2=C(O)CC(C)(C)CC2=O)c(OC)c1	.	.	.	.	.	.	/	/
CCC(/C=C1\Sc2ccc(OC)cc2N1CC)=C\c1sc2ccc(OC)cc2[n+]1CCCS(=O)(=O)[O-]	.	.	50	.	45	.	43	.
COc1ccccc1C(=O)N/C(=C\c1ccc(Br)cc1)C(=O)N1CCCC1	.	.	.	/	.	.	/	/
CC(=O)N1CCC(C(=O)Nc2ccc(S(=O)(=O)N3CCCCC3)cc2)CC1	.	.	.	.	.	.	/	/
CC(C)C[C@H]1CN=C(Nc2ccccc2)N1CC1CCC(C(C)(C)C)CC1 (stereo partly drawn)	.	/	43.0	.	41.5	.	31.9	42.2
Cc1ccc(-c2nnnn2-c2ccc(C)cc2)cc1	.	.	.	.	.	.	/	/
CCOc1ccc(Nc2cc(C)nc(-n3nc(C)cc3C)n2)cc1	.	87	44	.	42	.	.	.
Nc1ccn(CC(=O)NCCNc2ccc([N+](=O)[O-])cn2)c(=O)n1	.	/	.	/	.	.	/	/
COc1cc(CN2CCN(C(=O)c3ccc(-c4ccccc4)cc3)CC2)cc(OC)c1OC	.	.	.	.	.	.	/	/
Cc1cc(C)c2c(=O)n(CC(=O)Nc3ccc(Br)c(C)c3)sc2n1	.	.	72.0	.	66.6	.	93.2	93.9
COc1ccc(N2CC(C(=O)N(CC(C)C)c3c(N)n(Cc4ccccc4)c(=O)[nH]c3=O)CC2=O)c(OC)c1 (stereo not drawn)	.	.	.	.	.	.	/	/
c1ccc(-c2csc(CN3CCCCC3)n2)cc1	/	/	/	.	/	.	/	/
COc1ccc(C)c2sc(N3CCCC3)nc12	.	.	43.5	/	44.3	.	33.2	.
CCN1CCN(c2cc(N3CCc4ccccc4C3)c(F)cc2[N+](=O)[O-])CC1	.	.	41.1	.	41.3	.	31.8	.
Cc1cc2n(n1)SC(Nc1cccc3ccccc13)N2 (stereo not drawn)	.	.	.	.	41.8	.	/	.
Cc1cc(C)cc(N2C(=O)CC(Sc3ncn[nH]3)C2=O)c1 (stereo not drawn)	.	.	45	.	41	.	35	32
SMILES	tim23-1 inh	SKKanGAS inh	tim10-1 inh	PfHsp90 set2	TIM10 inh	V-ATPase pHluor	tim10-1 confirm	tim10 confirm
N#C/C(=C\c1ccc([N+](=O)[O-])o1)C(=O)Nc1ccc(F)cc1	.	.	55	106	79	114	47	96
Cc1ccc(C(=O)/C=C/c2ccc(-c3ccccc3[N+](=O)[O-])o2)cc1	.	.	.	.	.	.	/	/
COc1ccc(S(=O)(=O)n2nc(OC(=O)c3cccs3)cc2N)cc1	.	.	44.9	.	44.1	.	30.8	51.7
CC(C)CC(=O)NC(=S)Nc1ccc(Cl)cn1	.	.	43.0	.	46.8	.	37.5	40.1
COc1ccc(N2CCN(C(c3ccc4ncccc4c3)c3nnnn3C(C)C)CC2)cc1 (stereo not drawn)	.	.	.	.	.	.	/	/
CC(=O)c1ccc(NC(=S)NC2CCCC(C)C2C)cc1 (stereo not drawn)	.	.	45	.	47	.	43	36
O=C(C/C=N/OCc1ccc(Cl)cc1Cl)c1ccccc1	.	.	.	.	.	.	/	/
Cc1ccccc1OCC(=O)Nc1ccc(Cc2ccncc2)cc1	.	.	42	.	41	.	40	.
Clc1ccc(-c2cccs2)nn1	.	.	.	.	.	.	/	/
CCCN(CCC)C(=S)NC(=O)c1ccc(Cl)cc1Cl	.	.	54.4	.	40.1	.	.	37.2
CC(C)(C)c1ccc(-n2nc(C#N)c(Cl)cc2=O)cc1	.	.	.	100.1	47.7	.	/	47.3
Cc1ccc(COc2ccc(Br)cc2/C=N/O)cc1	.	.	51	.	46	.	.	.
O=C1C2C3C=CC(C4CC34)C2C(=O)N1/N=C/c1ccc(-c2ccc([N+](=O)[O-])cc2)o1 (stereo not drawn)	.	/	.	.	.	.	/	/
CC(C)c1onc(C(=O)Nc2cccc(Cl)c2)c1[N+](=O)[O-]	.	.	45.0	.	41.4	.	36.8	39.0
CCCCOC(=O)/C(=C\c1ccc([N+](=O)[O-])o1)NC(=O)c1ccccc1	.	.	40	.	45	.	40	.
C=CCN1C(=O)/C(=C\c2ccc(Oc3nc(N4CCOCC4)nc(N4CCOCC4)n3)c(OC)c2)SC1=S	.	.	.	.	.	.	/	/
O=C(c1ccc(NC(=O)C(c2ccccc2)c2ccccc2)cc1)c1ccc(C(=O)O)c(C(=O)O)c1	.	.	.	.	.	.	/	/
CCOC(=O)C(=O)N=Nc1c(O)n(C)c2ccccc12	.	.	.	.	.	.	/	/
COCCNC(=O)/C(C#N)=C/c1ccc(C(=O)O)cc1	.	.	.	.	.	.	/	/
COc1ccc(C(=O)n2nc(C)cc2Nc2ccccc2)cc1	.	.	.	.	.	.	/	/
Cc1ccc(/C(N)=N/OC(=O)c2ccc3ccccc3c2)cc1	.	.	54.1	.	54.5	.	53.4	66.0
CN(CCc1ccccc1)C(=O)c1cccc(NC(=O)Cc2cccc(NC(=O)C3CCN(C(=O)c4ccccc4)CC3)c2)c1	/	/	/	.	/	.	/	/
C[C@@H]1CN([C@H](C)CO)C(=O)CCCn2nncc2CO[C@H]1CN(C)Cc1ccc(C(F)(F)F)cc1	/	/	/	/	/	.	/	/
COC(=O)C[C@H]1C=C[C@@H](C(C(=O)OC)C(=O)OC)CN1C(C)=O	/	/	/	.	/	.	/	/
c1ccc2c(CCNc3ncnc4nc[nH]c34)cccc2c1	.	.	.	.	.	.	/	/
